The results in this text go back to PMC7862700, “An all-to-all approach to the identification of sequence-specific readers for epigenetic DNA modifications on cytosine”.

Common to all, as to assay: DAPPL (digital affinity profiling via proximity ligation, sequencing); 10 mM Tris-HCl pH 7.5, 50 mM NaCl, 1 mM DTT, 4% glycerol, room temperature, 30 min; GST-TFs on glutathione beads, 16-mer random dsDNA library, 0.1% formaldehyde crosslink after washing; high values mean tight binding
Conditions in all cases: protein: recombinant; tags: N-terminal GST; dsDNA, one strand shown

One test addresses T1, FLI1 (Homo sapiens, UniProt Q01543 1-452).
T1 sequence: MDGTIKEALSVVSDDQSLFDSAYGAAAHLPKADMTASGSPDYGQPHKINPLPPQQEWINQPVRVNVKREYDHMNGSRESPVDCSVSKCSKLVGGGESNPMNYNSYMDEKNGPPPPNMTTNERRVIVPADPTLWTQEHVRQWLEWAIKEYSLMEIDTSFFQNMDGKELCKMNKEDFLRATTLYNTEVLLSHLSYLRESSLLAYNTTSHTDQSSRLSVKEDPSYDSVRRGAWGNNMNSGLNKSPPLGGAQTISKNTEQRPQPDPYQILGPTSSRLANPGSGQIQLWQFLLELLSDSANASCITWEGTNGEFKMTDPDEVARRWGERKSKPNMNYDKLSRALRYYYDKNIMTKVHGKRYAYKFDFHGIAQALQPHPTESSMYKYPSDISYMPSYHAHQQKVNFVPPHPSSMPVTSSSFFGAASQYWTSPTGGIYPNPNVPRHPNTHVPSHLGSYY
In short, it runs like this: (§1)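 Human transcription factors fused to GST were expressed in yeast, captured on glutathione beads, given DNA barcodes and pooled with a GST-only negative control. Pools were incubated with 200 nmole of a 16-mer random double-stranded DNA library in Tris/NaCl/DTT/glycerol buffer at room temperature for 30 min. They were then washed, crosslinked with 0.1% formaldehyde, proximity-ligated (BsaI/T4 ligase, 1 h, 37 °C), PCR-amplified and sequenced on an Illumina NextSeq500. Binding signal is each 6-mer's read frequency for a factor divided by its frequency for the GST control.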

For another test, the target named is T2, SPIC (Homo sapiens, UniProt Q8N5J4 1-248).
T2 sequence: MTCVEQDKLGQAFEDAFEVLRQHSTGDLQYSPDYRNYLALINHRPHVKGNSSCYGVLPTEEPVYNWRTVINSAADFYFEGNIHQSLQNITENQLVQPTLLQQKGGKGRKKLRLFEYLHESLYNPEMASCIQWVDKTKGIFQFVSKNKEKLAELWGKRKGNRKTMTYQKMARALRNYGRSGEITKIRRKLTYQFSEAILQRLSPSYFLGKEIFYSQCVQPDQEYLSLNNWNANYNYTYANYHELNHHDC
The procedure, abridged: as §1

For another test, the target named is T3, ETV7 (Homo sapiens, UniProt Q9Y603 1-341).
T3 sequence: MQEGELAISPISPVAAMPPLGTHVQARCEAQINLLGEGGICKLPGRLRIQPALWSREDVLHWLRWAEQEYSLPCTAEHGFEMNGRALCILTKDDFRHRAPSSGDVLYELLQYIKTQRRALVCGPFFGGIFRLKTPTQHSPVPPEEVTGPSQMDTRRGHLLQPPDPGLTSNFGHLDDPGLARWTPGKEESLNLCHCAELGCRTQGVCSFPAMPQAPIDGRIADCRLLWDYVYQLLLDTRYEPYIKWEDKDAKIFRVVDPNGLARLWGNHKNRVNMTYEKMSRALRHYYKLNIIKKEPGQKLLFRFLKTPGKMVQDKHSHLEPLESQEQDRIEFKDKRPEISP
In short, it runs like this:
as §1

The target of the next test is T4, ETV3 (Homo sapiens, UniProt P41162-2 1-143).
T4 sequence: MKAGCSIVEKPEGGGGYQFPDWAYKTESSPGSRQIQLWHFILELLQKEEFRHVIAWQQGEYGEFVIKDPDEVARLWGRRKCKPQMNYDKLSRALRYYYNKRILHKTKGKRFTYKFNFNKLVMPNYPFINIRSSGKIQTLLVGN
In short, it runs like this:
as §1

Another test has as its target T5, GABPA (Homo sapiens, UniProt Q06546 1-454).
T5 sequence: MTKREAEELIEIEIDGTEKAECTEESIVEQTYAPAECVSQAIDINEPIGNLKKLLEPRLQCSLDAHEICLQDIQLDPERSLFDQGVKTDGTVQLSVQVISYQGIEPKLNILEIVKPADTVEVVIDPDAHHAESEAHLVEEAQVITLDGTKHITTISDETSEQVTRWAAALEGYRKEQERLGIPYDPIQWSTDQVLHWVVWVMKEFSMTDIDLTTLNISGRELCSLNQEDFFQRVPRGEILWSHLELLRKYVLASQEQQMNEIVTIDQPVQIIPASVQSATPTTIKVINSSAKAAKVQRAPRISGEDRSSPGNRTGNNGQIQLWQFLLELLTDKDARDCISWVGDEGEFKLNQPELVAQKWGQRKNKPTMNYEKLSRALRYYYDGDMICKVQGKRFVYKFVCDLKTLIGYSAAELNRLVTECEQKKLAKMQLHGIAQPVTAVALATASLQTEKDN
The procedure, abridged: as §1

The target of another test is T6, ERG (Homo sapiens, UniProt P11308 1-479).
T6 sequence: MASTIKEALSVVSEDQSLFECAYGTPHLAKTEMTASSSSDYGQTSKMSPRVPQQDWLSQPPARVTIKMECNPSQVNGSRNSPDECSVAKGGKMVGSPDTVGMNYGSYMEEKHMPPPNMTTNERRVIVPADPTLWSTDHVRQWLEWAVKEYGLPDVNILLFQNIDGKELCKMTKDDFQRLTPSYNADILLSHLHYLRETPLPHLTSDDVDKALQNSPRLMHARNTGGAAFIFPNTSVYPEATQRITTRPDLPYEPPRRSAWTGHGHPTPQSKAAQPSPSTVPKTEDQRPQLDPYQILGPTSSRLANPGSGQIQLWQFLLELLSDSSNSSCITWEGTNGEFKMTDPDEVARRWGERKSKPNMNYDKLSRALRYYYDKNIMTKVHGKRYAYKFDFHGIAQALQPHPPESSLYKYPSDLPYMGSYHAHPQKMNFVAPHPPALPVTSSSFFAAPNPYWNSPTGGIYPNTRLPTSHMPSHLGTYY
The procedure, abridged: as §1

A further test has as its target ELF1 (Homo sapiens, UniProt P32519 1-619). In short, it runs like this:
as §1

For a further test, the target named is T7, EHF (Homo sapiens, UniProt Q9NZC4 1-300).
T7 sequence: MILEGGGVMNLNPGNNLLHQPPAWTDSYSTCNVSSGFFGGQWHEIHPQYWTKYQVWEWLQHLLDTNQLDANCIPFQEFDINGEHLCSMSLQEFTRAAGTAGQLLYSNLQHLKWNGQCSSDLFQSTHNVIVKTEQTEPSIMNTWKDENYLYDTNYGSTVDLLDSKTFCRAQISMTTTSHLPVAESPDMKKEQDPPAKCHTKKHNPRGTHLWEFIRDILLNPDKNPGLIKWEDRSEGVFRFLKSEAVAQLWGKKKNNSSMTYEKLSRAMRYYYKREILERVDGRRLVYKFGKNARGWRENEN
The procedure, abridged: as §1

In another test the target is SPIB (Homo sapiens, UniProt Q01892 1-262). In short, it runs like this: as §1
In a further test the target is ELF4 (Homo sapiens, UniProt Q99607 1-663). In short, it runs like this: as §1
For a further test, the target named is T8, ELK4 (Homo sapiens, UniProt P28324-2 1-405).
T8 sequence: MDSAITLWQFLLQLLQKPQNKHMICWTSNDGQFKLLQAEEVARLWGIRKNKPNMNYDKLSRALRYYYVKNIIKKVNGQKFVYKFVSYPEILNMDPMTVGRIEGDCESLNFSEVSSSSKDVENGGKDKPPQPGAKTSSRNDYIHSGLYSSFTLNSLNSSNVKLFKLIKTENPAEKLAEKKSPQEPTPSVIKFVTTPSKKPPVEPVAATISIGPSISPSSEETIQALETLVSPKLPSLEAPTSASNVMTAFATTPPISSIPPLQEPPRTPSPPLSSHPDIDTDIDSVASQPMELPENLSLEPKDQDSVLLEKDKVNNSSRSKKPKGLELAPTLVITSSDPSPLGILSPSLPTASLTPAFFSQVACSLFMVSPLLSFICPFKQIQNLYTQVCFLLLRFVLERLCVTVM
In short, it runs like this:
as §1

A further test addresses T9, ELF3 (Homo sapiens, UniProt P78545 1-371).
T9 sequence: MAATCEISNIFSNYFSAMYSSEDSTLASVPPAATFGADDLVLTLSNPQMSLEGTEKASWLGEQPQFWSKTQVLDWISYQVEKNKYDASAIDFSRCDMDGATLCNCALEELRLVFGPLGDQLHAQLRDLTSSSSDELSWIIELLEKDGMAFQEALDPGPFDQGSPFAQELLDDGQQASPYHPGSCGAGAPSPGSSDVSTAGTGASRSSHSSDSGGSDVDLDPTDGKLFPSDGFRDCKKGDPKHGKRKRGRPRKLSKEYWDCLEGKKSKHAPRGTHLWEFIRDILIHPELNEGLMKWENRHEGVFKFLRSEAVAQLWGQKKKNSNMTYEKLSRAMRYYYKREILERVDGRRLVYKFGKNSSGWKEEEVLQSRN
In short, it runs like this:
as §1

The target of another test is ETV1 (Homo sapiens, UniProt P50549 1-477). In short, it runs like this:
as §1

The target in a further test is T10, ETV3L (Homo sapiens, UniProt Q6ZN32 1-361).
T10 sequence: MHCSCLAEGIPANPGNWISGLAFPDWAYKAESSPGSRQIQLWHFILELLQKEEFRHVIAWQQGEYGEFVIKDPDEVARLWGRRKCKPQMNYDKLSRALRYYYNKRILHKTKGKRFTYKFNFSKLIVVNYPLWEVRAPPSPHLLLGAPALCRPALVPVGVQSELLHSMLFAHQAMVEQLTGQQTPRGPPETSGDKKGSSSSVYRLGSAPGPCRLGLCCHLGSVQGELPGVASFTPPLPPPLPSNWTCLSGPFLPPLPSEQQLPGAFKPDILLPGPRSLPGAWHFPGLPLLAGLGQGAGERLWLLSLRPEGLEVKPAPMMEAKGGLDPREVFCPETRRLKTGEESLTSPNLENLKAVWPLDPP
In short, it runs like this: as §1

A further test addresses T11, ELK3 (Homo sapiens, UniProt P41970 1-407).
T11 sequence: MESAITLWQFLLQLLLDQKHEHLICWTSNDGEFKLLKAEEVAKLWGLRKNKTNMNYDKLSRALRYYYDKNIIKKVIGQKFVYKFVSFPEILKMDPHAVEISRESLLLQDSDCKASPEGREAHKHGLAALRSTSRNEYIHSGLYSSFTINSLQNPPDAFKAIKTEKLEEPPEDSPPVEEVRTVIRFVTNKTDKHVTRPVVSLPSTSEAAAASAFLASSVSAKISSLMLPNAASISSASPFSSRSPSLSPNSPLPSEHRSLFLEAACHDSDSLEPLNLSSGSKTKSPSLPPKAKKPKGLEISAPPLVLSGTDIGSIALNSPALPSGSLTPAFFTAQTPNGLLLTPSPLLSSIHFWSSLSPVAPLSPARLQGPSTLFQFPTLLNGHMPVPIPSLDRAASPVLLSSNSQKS
In short, it runs like this:
as §1

For another test, the target named is T12, ERF (Homo sapiens, UniProt P50548 1-548).
T12 sequence: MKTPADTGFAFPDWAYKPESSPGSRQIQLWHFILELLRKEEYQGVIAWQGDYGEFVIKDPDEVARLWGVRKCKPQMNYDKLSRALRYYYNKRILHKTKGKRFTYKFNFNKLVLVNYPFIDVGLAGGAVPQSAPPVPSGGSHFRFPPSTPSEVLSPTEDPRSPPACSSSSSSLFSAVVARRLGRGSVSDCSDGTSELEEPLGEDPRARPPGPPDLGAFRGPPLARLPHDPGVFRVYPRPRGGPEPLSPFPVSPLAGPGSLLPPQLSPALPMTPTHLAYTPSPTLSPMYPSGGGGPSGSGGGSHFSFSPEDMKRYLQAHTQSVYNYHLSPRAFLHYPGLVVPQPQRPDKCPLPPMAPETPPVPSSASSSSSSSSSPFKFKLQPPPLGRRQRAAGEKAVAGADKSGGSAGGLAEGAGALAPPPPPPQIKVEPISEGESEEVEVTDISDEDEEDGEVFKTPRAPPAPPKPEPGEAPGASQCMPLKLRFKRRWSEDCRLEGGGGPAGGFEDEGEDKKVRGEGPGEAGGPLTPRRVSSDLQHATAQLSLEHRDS
The procedure, abridged: as §1

In another test the target is ETV6 (Homo sapiens, UniProt P41212 1-452). The procedure, abridged:
as §1

Sequence of ELF4 (Q99607 whole entry): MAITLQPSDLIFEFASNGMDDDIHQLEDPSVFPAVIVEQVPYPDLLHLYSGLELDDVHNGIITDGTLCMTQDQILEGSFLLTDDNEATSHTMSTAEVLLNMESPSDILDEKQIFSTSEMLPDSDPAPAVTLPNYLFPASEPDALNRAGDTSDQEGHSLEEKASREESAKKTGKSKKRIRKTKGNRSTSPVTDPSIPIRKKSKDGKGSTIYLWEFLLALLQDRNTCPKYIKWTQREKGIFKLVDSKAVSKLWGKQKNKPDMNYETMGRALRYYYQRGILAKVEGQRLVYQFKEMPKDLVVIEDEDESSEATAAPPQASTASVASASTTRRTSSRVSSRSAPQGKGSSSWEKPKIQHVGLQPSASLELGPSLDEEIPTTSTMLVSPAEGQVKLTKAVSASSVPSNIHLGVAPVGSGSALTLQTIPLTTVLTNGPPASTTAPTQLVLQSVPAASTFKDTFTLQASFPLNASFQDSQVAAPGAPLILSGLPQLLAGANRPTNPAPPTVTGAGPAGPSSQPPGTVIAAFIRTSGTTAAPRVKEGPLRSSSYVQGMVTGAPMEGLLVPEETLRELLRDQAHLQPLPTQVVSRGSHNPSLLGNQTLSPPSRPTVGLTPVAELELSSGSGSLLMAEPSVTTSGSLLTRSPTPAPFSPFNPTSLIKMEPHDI
Sequence of SPIB (Q01892 whole entry): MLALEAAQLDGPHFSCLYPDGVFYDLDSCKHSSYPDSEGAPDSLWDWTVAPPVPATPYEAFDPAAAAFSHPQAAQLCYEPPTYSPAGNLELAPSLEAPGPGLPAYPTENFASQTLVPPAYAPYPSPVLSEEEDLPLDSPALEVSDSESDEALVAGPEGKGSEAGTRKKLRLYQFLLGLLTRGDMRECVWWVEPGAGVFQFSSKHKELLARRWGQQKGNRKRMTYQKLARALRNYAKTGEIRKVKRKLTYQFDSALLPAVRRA
Sequence of ELF1 (P32519 whole entry): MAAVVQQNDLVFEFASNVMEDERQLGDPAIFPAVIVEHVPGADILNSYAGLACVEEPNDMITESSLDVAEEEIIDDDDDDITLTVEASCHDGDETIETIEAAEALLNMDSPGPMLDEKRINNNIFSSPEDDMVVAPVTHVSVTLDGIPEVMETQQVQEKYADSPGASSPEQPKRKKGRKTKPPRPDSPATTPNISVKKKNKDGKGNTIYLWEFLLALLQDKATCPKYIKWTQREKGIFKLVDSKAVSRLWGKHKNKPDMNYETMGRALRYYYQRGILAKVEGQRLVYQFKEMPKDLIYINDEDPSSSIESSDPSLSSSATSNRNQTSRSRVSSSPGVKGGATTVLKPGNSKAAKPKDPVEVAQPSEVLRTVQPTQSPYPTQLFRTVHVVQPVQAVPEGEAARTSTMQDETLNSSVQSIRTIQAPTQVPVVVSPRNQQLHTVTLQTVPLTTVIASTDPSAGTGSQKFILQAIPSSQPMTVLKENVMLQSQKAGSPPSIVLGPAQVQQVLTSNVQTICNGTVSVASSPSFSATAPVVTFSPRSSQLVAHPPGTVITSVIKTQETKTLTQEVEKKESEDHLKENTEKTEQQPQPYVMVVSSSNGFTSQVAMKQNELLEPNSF
Sequence of ETV6 (P41212 whole entry): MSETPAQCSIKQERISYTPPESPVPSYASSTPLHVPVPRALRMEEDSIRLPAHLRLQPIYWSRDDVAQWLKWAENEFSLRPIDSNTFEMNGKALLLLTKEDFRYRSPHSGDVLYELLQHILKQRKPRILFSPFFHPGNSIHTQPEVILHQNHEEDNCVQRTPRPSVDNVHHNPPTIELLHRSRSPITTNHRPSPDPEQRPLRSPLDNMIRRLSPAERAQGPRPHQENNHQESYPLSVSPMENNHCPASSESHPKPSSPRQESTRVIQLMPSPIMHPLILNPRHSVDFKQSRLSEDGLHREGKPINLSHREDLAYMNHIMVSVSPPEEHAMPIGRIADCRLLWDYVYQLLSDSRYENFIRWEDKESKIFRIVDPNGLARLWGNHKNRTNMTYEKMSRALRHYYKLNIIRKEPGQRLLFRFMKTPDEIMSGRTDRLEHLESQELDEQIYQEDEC
Sequence of ETV1 (P50549 whole entry): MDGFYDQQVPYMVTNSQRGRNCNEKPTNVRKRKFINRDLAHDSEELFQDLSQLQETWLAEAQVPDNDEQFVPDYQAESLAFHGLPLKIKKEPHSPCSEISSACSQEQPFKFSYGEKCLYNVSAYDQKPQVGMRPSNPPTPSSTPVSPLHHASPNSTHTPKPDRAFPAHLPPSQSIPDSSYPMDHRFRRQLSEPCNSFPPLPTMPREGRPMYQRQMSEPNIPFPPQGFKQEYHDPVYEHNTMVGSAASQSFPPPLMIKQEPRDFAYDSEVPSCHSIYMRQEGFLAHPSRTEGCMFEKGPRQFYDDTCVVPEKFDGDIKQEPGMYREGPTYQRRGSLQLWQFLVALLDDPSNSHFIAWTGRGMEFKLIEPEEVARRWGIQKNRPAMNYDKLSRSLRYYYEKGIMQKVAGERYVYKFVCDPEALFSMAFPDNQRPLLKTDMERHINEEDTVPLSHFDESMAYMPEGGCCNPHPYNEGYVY

For AGGCCC, the binding signal in the test with FLI1 is 1.01 fold enrichment (6-mer frequency, TF over GST control); with SPIC, 1.08 fold enrichment (6-mer frequency, TF over GST control); in the test with ETV7, 1.03 fold enrichment (6-mer frequency, TF over GST control); with ETV3 it was 1.01 fold enrichment (6-mer frequency, TF over GST control).
TGTGAT: the binding signal is 1.16 fold enrichment (6-mer frequency, TF over GST control) with FLI1; 1.01 fold enrichment (6-mer frequency, TF over GST control) with GABPA; 1.06 fold enrichment (6-mer frequency, TF over GST control) with ERG; 1.01 fold enrichment (6-mer frequency, TF over GST control) in the test with ELF1; 1.03 fold enrichment (6-mer frequency, TF over GST control) in the test with EHF; 1.01 fold enrichment (6-mer frequency, TF over GST control) with SPIB. Further, the binding signal in the test with ELF4 was 1.05 fold enrichment (6-mer frequency, TF over GST control); in the test with ELK4 it was 1.07 fold enrichment (6-mer frequency, TF over GST control); with ELF3 it was 1.14 fold enrichment (6-mer frequency, TF over GST control); in the test with ETV1, 1.08 fold enrichment (6-mer frequency, TF over GST control); in the test with ETV3L it was 1.01 fold enrichment (6-mer frequency, TF over GST control); with ETV7, 1.05 fold enrichment (6-mer frequency, TF over GST control).
For the sequence CAAAGT, the binding signal is 1.01 fold enrichment (6-mer frequency, TF over GST control) in the test with FLI1; 1.03 fold enrichment (6-mer frequency, TF over GST control) with ELF1; 1.04 fold enrichment (6-mer frequency, TF over GST control) with SPIB; 1.06 fold enrichment (6-mer frequency, TF over GST control) with ELK3; 1.03 fold enrichment (6-mer frequency, TF over GST control) with ELF4; 1 fold enrichment (6-mer frequency, TF over GST control) with ETV7.
In the case of ACCGTT, the binding signal was 1.03 fold enrichment (6-mer frequency, TF over GST control) with FLI1; 1.02 fold enrichment (6-mer frequency, TF over GST control) in the test with GABPA; 1 fold enrichment (6-mer frequency, TF over GST control) with ELF4; 1.05 fold enrichment (6-mer frequency, TF over GST control) with ERF; 1.08 fold enrichment (6-mer frequency, TF over GST control) with ETV7; 1.01 fold enrichment (6-mer frequency, TF over GST control) in the test with ETV3. The binding signal in the test with ETV6 was 1 fold enrichment (6-mer frequency, TF over GST control).
